CYP2C9 activ = human CYP2C9 activators, primary screen, biochemical, luminescence | Cytochrome P450 2C9 (Homo sapiens), P11712 | recombinant CYP2C9, luciferin-H conversion; active compounds read high; factor 1 = untreated enzyme, 0 = blocked | activation factor at 5 µM | 96,000 tested, 1.4% active;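 active = activation factor of 2 or more for CYP2C9 at a 5 µM dose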;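 note: 0 = sulfaphenazole-blocked wells and 1 = vehicle-only wells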
CYP2C19 inh = blockers of cytochrome P450 2C19 activity – biochemical, luminescence, ADME assay, primary screen; CYP2C19 Supersomes, luciferin-H EGE luminescence, 30 min; P33261; inhibition, % at 5 µM; 96,000 tested, 21% active;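 active = CYP2C19 inhibition above a set limit at 5 µM in the primary screen, cut at about 50% in these data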;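 note: plate controls were negative control wells for no effect and 2.5 mM tranylcypromine positive control for full effect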
sEH inhibitor = soluble epoxide hydrolase inhibitors, primary screen, biochemical, human sEH; Bifunctional epoxide hydrolase 2 (Homo sapiens), P34913; recombinant human sEH enzymatic activity assay; inhibition, % at 2 µM; 91,000 tested, 0.34% active; AID 707, 2007; in the data active = inhibition above about 80%
Target sequence (P34913 whole entry, looked up): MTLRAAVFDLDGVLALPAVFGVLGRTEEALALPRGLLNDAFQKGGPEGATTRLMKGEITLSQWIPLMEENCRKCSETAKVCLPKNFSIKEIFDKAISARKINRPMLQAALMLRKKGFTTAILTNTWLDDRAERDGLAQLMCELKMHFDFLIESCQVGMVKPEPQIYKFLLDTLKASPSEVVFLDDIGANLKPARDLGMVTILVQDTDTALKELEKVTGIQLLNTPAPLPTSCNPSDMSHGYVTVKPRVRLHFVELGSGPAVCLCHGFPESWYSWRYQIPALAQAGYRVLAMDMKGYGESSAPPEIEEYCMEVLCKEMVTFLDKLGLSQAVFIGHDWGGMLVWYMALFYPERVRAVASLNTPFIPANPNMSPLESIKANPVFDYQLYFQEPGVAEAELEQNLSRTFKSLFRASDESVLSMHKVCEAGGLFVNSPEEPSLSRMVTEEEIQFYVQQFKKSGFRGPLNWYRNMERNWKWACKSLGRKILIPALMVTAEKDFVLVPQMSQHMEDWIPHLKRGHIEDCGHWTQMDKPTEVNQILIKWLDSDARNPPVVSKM
sEH act = soluble epoxide hydrolase activators, primary screen, biochemical, human sEH; Bifunctional epoxide hydrolase 2 (Homo sapiens), P34913; purified human sEH enzymatic activity, activator screen; activation, % at 2 µM; 91,000 tested, 0.04% active; AID 717, 2007; in the data active = activation above about 37%
CYP2C19 activ = human CYP2C19 activators, primary screen, biochemical, luminescence; recombinant CYP2C19, luciferin-H EGE luminescence; active compounds read high; 0 = fully inhibited enzyme, 1 = untreated enzyme; activation factor at 5 µM; 96,000 tested, under 10 active;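 active = activation factor of at least 2 at 5 µM in the primary screen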;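 note: 0 = wells with 2.5 mM tranylcypromine and 1 = vehicle-only wells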
CYP2C9 inh = blockers of cytochrome P450 2C9 activity – biochemical, luminescence, ADME assay, primary screen. P11712. CYP2C9 Supersomes, luciferin-H conversion. inhibition, % at 5 µM. 96,000 tested, 20% active. AID 777, 2007;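 active = blocking of liver enzyme CYP2C9 beyond about 50% at 5 µM, limit read from the data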
* hit, by the source's call; x = no result shown. This is a sample that favours compounds with a hit; in the whole collection about 27% have one here.

SMILES	CYP2C9 activ	CYP2C19 inh	sEH inhibitor	sEH act	CYP2C19 activ	CYP2C9 inh
O=C(O)C1C2C=CC(C2)C1C(=O)NCc1cccnc1 (configuration not stated)	x	x	-11	11	x	x
CN1c2ccccc2C(C)(C)C12C=Nc1c(cc(N3CCOCC3)c3ccccc13)O2 (configuration not stated)	0.3	30	4	-4	0.7	70*
Cc1nn2c3ccccc3nc2n(Cc2ccccc2)c1=O	x	x	-3	7	x	x
CCOC(=O)CSc1ncc(OC)c(Sc2ccc(Cl)cc2)n1	0.4	30	x	x	0.7	58*
Cc1ccc2cc(C#N)c(N3CCCN(S(=O)(=O)c4ccc(F)cc4)CC3)nc2c1	x	x	15	-11	x	x
C=CCNC(=O)c1c2c(nc3ccccc13)-c1ccccc1CC2	0.4	23	5	-4	0.8	62*
CCC(C)c1ccc(O)c(NC(=O)c2cncc(Br)c2)c1 (configuration not stated)	0.5	39	-6	6	0.6	50*
CC(C)(C)C(=O)NCCN1CCN(C(=O)C(C)(C)C)CC1	x	x	-1	4	x	x
CCCCn1c(Oc2ccc(C(=O)OC)cc2)nc2c1c(=O)n(C)c(=O)n2C	0.6	30	x	x	0.7	42
COc1ccc(Nc2cc(C(=O)NCCCN3CCOCC3)c3ccccc3n2)c(OC)c1	0.7	3	-4	4	1	25
Cc1ccc(-c2noc(CCC(=O)N3CCN(c4cccc(C(F)(F)F)c4)CC3)n2)cc1	0.1	77*	x	x	0.2	93*
CON(C)c1nc(NCC(C)C)nc(OCC#N)n1	1	-2	-2	2	1	0
COc1cc2ncnc(NCc3ccc(C)cc3)c2cc1OC	1	63*	-8	11	0.4	-2
CC(=O)c1cccc(-n2c(CCC(=O)O)ccc2-c2cccs2)c1	0.7	11	-13	12	0.9	27
COc1ccc(NS(=O)(=O)c2ccc(NS(C)(=O)=O)cc2)cc1	0.8	17	-26	24	0.8	16
CCOC(=O)CSC1=C(C#N)C(=O)NC(c2ccc(OC)cc2)S1 (configuration not stated)	0.1	-10	9	-7	1.1	94*
CC(C)CCNC(=O)CN(Cc1cccs1)C(=O)CCC(=O)Nc1nccs1	0.7	20	4	-2	0.8	29
Cn1c(=O)c(-c2ccccc2)nn2c3ccccc3nc12	0.3	62*	-7	5	0.4	74*
CC(C)c1nc(NCCN2CCOCC2)c(C#N)c2c1COC(C)(C)C2	0.5	15	x	x	0.9	45
COc1ccc(Cc2c(O)nc(SC)n(C(C)=O)c2=O)cc1	0.5	53*	-21	20	0.5	45
Oc1ccc(Cl)cc1-c1cc(-c2ccco2)[nH]n1	0.7	10	x	x	0.9	35
COc1ccc(S(=O)(=O)Cc2ccc(C(=O)N3CCN(c4ccccn4)CC3)o2)cc1	0.2	30	x	x	0.7	81*
Cc1cc(C)c(S(=O)(=O)NCc2cn3c(C)csc3n2)cc1C	1.2	18	-19	20	0.8	-18
Clc1cccc(CSc2nnc(-c3cccnc3)n2Cc2ccco2)c1	0.4	81*	-13	13	0.2	65*
O=C(Nc1ccccc1)N1CC=C(c2ccccc2)CC1	0.8	33	21	-19	0.7	19
SMILES	CYP2C9 activ	CYP2C19 inh	sEH inhibitor	sEH act	CYP2C19 activ	CYP2C9 inh
Cc1c(N)cccc1-c1nc2ccccc2[nH]1	x	x	5	-3	x	x
CCOc1c(Br)cc(CNc2ccc3c(c2)OCCO3)cc1OC	0.1	86*	-1	3	0.1	86*
O=S(=O)(NCC1CCCO1)c1ccc(S(=O)(=O)N(Cc2ccc(F)cc2)C2CCCCC2)cc1 (configuration not stated)	x	x	5	-4	x	x
CN(C)c1ccc(C(C(=O)NC(C)(C)C)N(C(=O)c2csnn2)C2CC2)cc1 (configuration not stated)	0.9	37	55	-55	0.6	5
O=C(CSc1nc2ccccc2c(=O)n1CCC(=O)N1CCCCC1)NCc1ccccc1	x	x	-4	4	x	x
Cc1ccccc1Cn1ccc(NC(=O)c2cnn3c2NC(c2ccccc2)CC3C(F)(F)F)n1 (configuration not stated)	0	67*	-10	8	0.3	96*
CCC(=O)N1CCc2cc(S(=O)(=O)NCCN3CCCCC3CC)ccc21 (configuration not stated)	1.2	0	9	-11	1	-17
CCCNC(=S)Nc1ccc(Br)cc1	0.7	44	-4	4	0.6	30
O=C(NC1CCCCC1)N1CCN(C(c2ccccc2)c2ccccc2)CC1	0.5	0	4	-1	1	47
Cc1oc(-c2ccc(Cl)cc2)[n+]([O-])c1C	0.8	3	-1	-2	1	15
CCOc1cccc(=O)c2c(C)n(C)c(C)c12	0.5	52*	2	-4	0.5	49
O=C(Nc1ccc(F)cc1)c1sccc1SCc1cccc(C(F)(F)F)c1	0.4	36	-6	4	0.6	65*
C=CCNCCCCOc1ccc(C)cc1[N+](=O)[O-]	0.9	6	-8	6	0.9	7
Cn1cc(SCC(=O)Nc2ccc3c(c2)OCCO3)c2ccccc21	0.6	63*	20	-18	0.4	43
Cc1c(=O)n(OCc2ccccc2)c2ccccc2[n+]1[O-]	0.9	69*	4	-2	0.3	13
Cn1c2ccccc2c2c(C(=O)NCCCN3CCCC3=O)cn(C3CCCCC3)c(=O)c21	0.5	33	-8	10	0.7	55*
CCOc1ccc(-c2csc(C3COc4ccccc4O3)n2)cc1 (configuration not stated)	x	x	-5	8	x	x
O=C(CSCc1ccc(Cl)cc1)N/N=C/c1ccccc1	0.4	86*	50	-48	0.1	60*
Cc1nc2ccccc2n1-c1ccccc1	0.6	67*	x	x	0.3	40
COc1cc2[nH]c(=O)n(CCCCCC(=O)N3CCN(c4ccccn4)CC3)c(=O)c2cc1OC	0.6	32	-8	7	0.7	38
Cc1nn(-c2ccccc2)c(C)c1NC(=O)COc1ccc2ccccc2c1	1.2	74*	-11	9	0.3	-24
CCOc1cc(C2CC(=O)c3c(ccc4ccccc34)N2)ccc1O (configuration not stated)	0.3	24	24	-22	0.8	65*
